# Laboratory results taken from the supplement of paper PMC3334620.
# The full ranking holds about 33,000 sequences; the median of “E-score (-0.5 to 0.5)” is about -0.016, and the highest 2% start at about 0.32. The sample as a whole holds a higher share of the highest values than the screen did.
# Target: T1, Stp1 (UniProt B3LFK1)
# T1 sequence: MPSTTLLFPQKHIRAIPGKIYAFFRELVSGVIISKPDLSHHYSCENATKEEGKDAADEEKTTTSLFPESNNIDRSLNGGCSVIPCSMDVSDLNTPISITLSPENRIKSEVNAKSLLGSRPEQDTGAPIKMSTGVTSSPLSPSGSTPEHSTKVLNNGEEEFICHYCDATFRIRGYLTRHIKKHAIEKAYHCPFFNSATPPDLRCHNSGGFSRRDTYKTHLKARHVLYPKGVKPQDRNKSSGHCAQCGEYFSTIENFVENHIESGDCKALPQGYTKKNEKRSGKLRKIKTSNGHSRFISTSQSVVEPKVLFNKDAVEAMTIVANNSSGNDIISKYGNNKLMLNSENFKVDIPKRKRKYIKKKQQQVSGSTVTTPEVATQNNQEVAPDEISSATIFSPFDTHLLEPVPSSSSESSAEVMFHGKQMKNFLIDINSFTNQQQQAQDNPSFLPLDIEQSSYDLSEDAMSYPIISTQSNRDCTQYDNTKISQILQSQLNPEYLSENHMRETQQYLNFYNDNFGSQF
# Assay: PBM E-score (8-mer binding enrichment) (E-score (-0.5 to 0.5)); higher = stronger / more preferred TF binding
# Conditions: protein concentration: 200 nM; construct: GST-full length
# How it was run: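 E-scores (a modified Wilcoxon-Mann-Whitney statistic) were assigned by the Universal PBM Analysis Suite to every ungapped eight-base word pooled with its reverse complement. The input came from universal all-10-mer Agilent arrays made double-stranded by primer extension and probed with GST-tagged yeast transcription factors at about 100-200 nM. Fluorescent anti-GST detected bound protein, and masliner normalised the scans.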
row,Sequence,PBM E-score
1,CAAGCGCG,0.124
2,CCACGCCC,-0.188
3,AAGTGACG,-0.00161
4,AGACCCTC,-0.313
5,CCCGGCGG,-0.317
6,GGGCGCCC,0.255
7,CTCTTAGC,0.0466
8,CGCGAGGA,-0.0281
9,GGCGGCGA,0.276
10,AGTTTGTC,-0.0407
11,ATGCCGCA,0.468
12,CCGGCAAA,0.116
13,AGTAGCTA,-0.16
14,ACAGGGGT,-0.338
15,TGCCGTAA,0.34
16,GCGTGCCC,0.0203
17,CGCCATCA,-0.144
18,CGCCCTGC,0.346
19,CGCACCAA,0.213
20,ATGTGCGG,0.213
21,CAATACGA,0.143
22,ACGTGCAG,0.105

row,Sequence,PBM E-score
1,ACACGGAC,0.217
2,AATGCGGT,-0.0107
3,GAAAAGGC,0.145
4,AGACTCAG,-0.133
5,AAAAGCCG,0.326
6,AAGACGGC,0.318
7,ACTAAGGA,-0.105
8,ACTCGCTG,0.0353
9,ACCCGCAT,0.1
10,ACGCGCCA,0.0175
11,AACCGCCC,-0.149
12,TCCCGCGA,-0.312
13,CCGAGCCA,-0.0385
14,AATGGCAG,0.0303
15,CAGCGGCC,-0.111
16,GCCGTCGC,0.351
17,AAACTCGG,-0.0615
18,CTTCCGTA,0.163
19,GCTTGGAA,-0.00205
20,CATGCCGA,0.188
21,GATGCCCC,-0.129
22,GCAGCATA,0.0149

row,Sequence,PBM E-score
1,CCACGGCG,0.478
2,CACAGCCC,-0.172
3,GTTCAAGA,0.0574
4,CGAAAGGC,0.355
5,TCCGTAAA,0.0695
6,GGGCACTA,0.23
7,ACCGTCGC,0.0157
8,TGAGGCAA,0.234
9,AGTCGCCG,0.369
10,ATATCGAG,0.123
11,GCACTCGA,-0.0637
12,CGCCGCTC,0.434
13,CAGCGCCC,0.188
14,CTGGTGCC,0.252
15,CGGCGCGA,0.477
16,CGACTGCG,-0.098
17,ATGCACTC,-0.0521
18,ACAGCCGA,-0.0659
19,CTCGGCGC,0.382
20,CAACACGA,0.0474
21,AGAACGGG,-0.129
22,CGCCATAC,0.194

row,Sequence,PBM E-score
1,AGCGAAAG,-0.138
2,CTAAGGGC,-0.224
3,ATGGCAAC,0.289
4,AGTGCCGC,0.477
5,AGTTTGGA,0.0815
6,AAGCGTAC,-0.161
7,AGTTTTGC,0.203
8,CCGTATGC,0.331
9,GCCGCGGA,0.343
10,AACTGCGG,0.173
11,AGGCGTAC,0.137
12,GATACGAC,0.0153
13,CCGCACCA,0.237
14,CCCCTGCC,-0.198
15,AAGAGGCT,0.0613
16,ACAACTAT,0.0651
17,CCGCGTGA,0.313
18,GACCAACC,-0.152
19,CGGTATGC,-0.0255
20,CATCTCAG,-0.0765
